Screening results (PubChem BioAssay)
ADAM17 inh = inhibitors of human ADAM17; AID 720648; actives 0.83% (n = 370,000); inhibition, % at 6.95 µM; recombinant ADAM17, EDANS/DABCYL FRET peptide cleavage;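 active = inhibition above the mean of compounds lying between control limits plus 3 SD, set per campaign, cut at about 8.5% in these data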;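 note: 0% = DMSO-only wells as the low control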
HGIII-sPLA2 inh = Inhibits HGIII-sPLA2 liposome hydrolysis, primary screen; QFRET BODIPY PC-A2 liposome hydrolysis, fluorescence; inhibition, % at 12.2 µM; actives 0.56% (n = 370,000); AID 743126;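 active = inhibition above mean plus 3 SD of compounds lying within the high and low control bounds, cut at about 19% in these data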;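 note: 0% = median of test compound wells and 100% = no enzyme DMSO wells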
proKLK7 act = activates the human kallikrein-7 zymogen | AID 652039 | activation, % at 7 µM | purified proKLK7, EDANS-DABCYL substrate fluorescence; 100% is mature enzyme control, 0% vehicle | P49862 | actives 0.9% (n = 370,000);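 active = activation above the mean of all tested compounds plus 3 SD, computed per campaign excluding outliers beyond control limits, cut at about 13% in these data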
Target sequence (P49862 whole entry, looked up): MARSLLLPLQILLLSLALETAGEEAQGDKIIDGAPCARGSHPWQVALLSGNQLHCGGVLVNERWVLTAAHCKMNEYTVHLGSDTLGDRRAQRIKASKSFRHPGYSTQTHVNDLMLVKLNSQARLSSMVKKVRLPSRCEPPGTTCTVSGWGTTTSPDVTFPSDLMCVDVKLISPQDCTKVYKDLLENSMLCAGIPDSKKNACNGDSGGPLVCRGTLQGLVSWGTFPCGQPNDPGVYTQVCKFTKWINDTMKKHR
NRP1-CendR mod = alters CendR peptide binding to human NRP-1; O14786; FAM-RPARPAR peptide binding to NRP-1, fluorescence polarization; inhibition, % at 25 µM; actives 0.85% (n = 360,000); AID 602438;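 active = inhibition or corrected inhibition above about 18%, plus a signal ratio from 0.5 to 1.5, limit read from the data, passing the limit was not always enough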
ADAM10 inh = inhibits human ADAM10; recombinant ADAM10, EDANS/DABCYL FRET peptide cleavage, 3 h; inhibition, % at 7 µM; actives 0.62% (n = 370,000);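 active = inhibition above a per-campaign cutoff equal to the mean of compounds falling between control-based bounds plus 3 SD, cut at about 20% in these data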;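 note: 0% = DMSO wells while the 100% control is not disclosed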
Active calls of the source: *. Sampled rows, rich in hits. Any-hit rate of the full collection: about 3.4%.

Screening O=C(O)c1ccc(N2CCCCCC2)c(N2C(=O)c3ccccc3C2=O)c1 returned ADAM17 inh 7.8, HGIII-sPLA2 inh -0.2, proKLK7 act 0.7, NRP1-CendR mod 25.7* and ADAM10 inh 2.6.
CC1=C(C(=O)N2CCCCCC2)CC(CC(=O)NCCN2CCOCC2)C(=O)N1Cc1ccccc1 (stereo unspecified) was read as ADAM17 inh -3.1, HGIII-sPLA2 inh 6.3, proKLK7 act -0.1, NRP1-CendR mod 29.1* and ADAM10 inh -3.3.
For Cc1ccc(/C=C2/SC(=O)N(CC(=O)N3CCOCC3)C2=O)s1 the results were ADAM17 inh -0.2, HGIII-sPLA2 inh 8.0, proKLK7 act -0.1, NRP1-CendR mod -28.8 and ADAM10 inh -7.3.
Screening O=[N+]([O-])c1cc(C=NN2CCN(Cc3ccccc3Cl)CC2)ccc1Cl returned ADAM17 inh -2.5, HGIII-sPLA2 inh 16.3, proKLK7 act -0.2 and ADAM10 inh -6.5.
Screening CCOC(=O)C1=C(CSc2nccn2C)NC(=O)NC1c1cc(C)ccc1C (stereo unspecified) returned ADAM17 inh -4.3, HGIII-sPLA2 inh 2.1, proKLK7 act -0.3, NRP1-CendR mod 25.8* and ADAM10 inh 2.2.
Cc1ccc(-n2c(SCC(=O)c3ccccc3Cl)nnc2-c2cnccn2)cc1 was read as ADAM17 inh -1.6, HGIII-sPLA2 inh -21.2, proKLK7 act -0.1 and ADAM10 inh -0.8.
For O=C(c1cccn2c(=O)c3cc(Cl)ccc3nc12)N1CCN(Cc2ccc3c(c2)OCO3)CC1 the results were ADAM17 inh -203.8, HGIII-sPLA2 inh -18.7, proKLK7 act -28.8, NRP1-CendR mod -3.5 and ADAM10 inh inactive.
Screening O=C(Nc1cccc(Br)c1)OC1CC2CC1[C@H]1CCCCN1C2 (stereo partly specified) returned ADAM17 inh -8.9, HGIII-sPLA2 inh -4.2, proKLK7 act -1.0 and ADAM10 inh -14.6.
`COCCN1C(=O)/C(=C2/C(=O)N(CC(=O)Nc3ccccc3Cl)c3ccccc32)SC1=S` gave ADAM17 inh -5.6, HGIII-sPLA2 inh 4.7, proKLK7 act 0.5, NRP1-CendR mod 28.1* and ADAM10 inh -0.8.
For O=C(CCl)Nc1ccc(N2CCCCCC2)cc1 the results were ADAM17 inh -4.9, HGIII-sPLA2 inh 9.7, proKLK7 act -0.1, NRP1-CendR mod 42.6* and ADAM10 inh -4.8.
`O=C(NCc1ccco1)C1CCCN(S(=O)(=O)c2ccccc2F)C1` (stereo unspecified) gave ADAM17 inh 0.6, HGIII-sPLA2 inh 3.4, proKLK7 act 0.4 and ADAM10 inh -10.8.
For C=CCN1C=C2C(=O)C(C)(OC(=O)c3cccs3)C(=O)C=C2C=C1CCCC(=O)OC (stereo unspecified) the results were ADAM17 inh -1.8, HGIII-sPLA2 inh -0.3, proKLK7 act 0.2, NRP1-CendR mod 28.5* and ADAM10 inh -7.2.
For O=C(C1=C[C@@H](c2ccc(C(F)(F)F)cc2)C[C@@H](OCc2ccc(CO)cc2)O1)N1CCN(Cc2ccc3c(c2)OCO3)CC1 the results were ADAM17 inh 7.9, HGIII-sPLA2 inh -21.0, proKLK7 act 0.1, NRP1-CendR mod -10.2 and ADAM10 inh 28.4*.
Screening Clc1ccc(C2=NNC(=NCc3ccc4c(c3)OCO4)SC2)cc1 returned ADAM17 inh 11.5*, HGIII-sPLA2 inh -27.7, proKLK7 act -0.4, NRP1-CendR mod 3.6 and ADAM10 inh 11.1.
C[C@@H]1CCN(C2CC2)S(=O)(=O)c2c(cccc2N2CCC[C@@H]2C)O1 was read as ADAM17 inh -2.8, HGIII-sPLA2 inh 1.4, proKLK7 act -0.1 and ADAM10 inh -6.2.
`C[C@H](CO)N1C[C@H](C)[C@@H](CN(C)C(=O)Nc2ccc(C(F)(F)F)cc2)Oc2c(NC(=O)Nc3ccc(C(F)(F)F)cc3)cccc2C1=O` gave ADAM17 inh 11.6*, HGIII-sPLA2 inh -25.5, proKLK7 act 0.3, NRP1-CendR mod -9.1 and ADAM10 inh 28.6*.
CCC(c1nnc(SCC(=O)Nc2ccc(N3CCOCC3)cc2)n1Cc1ccccc1)N(C)C (stereo unspecified) was read as ADAM17 inh -4.1, HGIII-sPLA2 inh 3.4, proKLK7 act -0.2, NRP1-CendR mod 26.6* and ADAM10 inh -1.6.
Screening COc1cc(-c2csc(N3CCC(C(N)=O)CC3)n2)cc(OC)c1OC returned ADAM17 inh -2.4, HGIII-sPLA2 inh 5.3 and ADAM10 inh -7.9.
For Cc1cc(C)n(-c2nnc(NCc3ccc(Cl)cc3)nn2)n1 the results were ADAM17 inh 1.9, HGIII-sPLA2 inh 5.8, proKLK7 act 0.0, NRP1-CendR mod 30.0* and ADAM10 inh -2.5.
